Results on 63 sequences are retold here after the supplement of paper PMC10338343.

± gives the standard deviation. Over roughly 8,200 sequences, “pre-steady-state target cleavage rate” has its median near 0.024; the highest 2% begin near 1.3. Only a selection was taken, and the highest values are over-represented in it overall.

This experiment relates to MIWI (PIWIL1) piRISC loaded with L1MC piRNA (30 nt). The experiment in a line: pre-steady-state target cleavage rate (min^-1); MIWI and MILI are mouse PIWI proteins and EfPiwi is from a freshwater sponge; tags in brackets are library labels; higher = faster piRNA-guided slicing of the target. The following applies: guide: L1MC piRNA 5'p-UAACUAAAUACUAUGCAAGCUGUAGGUCCU
Summed up:
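For Cleave-'n-Seq, a transcribed, DNA-blocked target RNA library […] met 1 nM active affinity-purified piRISC with one synthetic guide at 33 °C for 0–8 or 0–960 min in HEPES–potassium acetate buffer, with or without 500 nM GTSF1 partner protein. Uncleaved targets were sequenced and normalised to depth and weakly complementary targets, with three trials pooled and k3 capped at 0.0001 min^-1. A burst-and-steady-state fit supplied the pre-steady-state cleavage rate.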

[1] abbreviates: auxiliary factor: 500 nM mouse GTSF1.
Where [2] appears, read: auxiliary factor: none (no GTSF1).
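Also: 1 nM active piRISC with 0.1 nM target library at 33 °C single turnover.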

UCGACCUACAGUUUGCAUAGUAUUUAGUUA: the “pre-steady-state target cleavage rate” value was 1.37 ± 0.054 under setting [1] and 0.0619 ± 0.0092 under setting [2].

As for UCGACCUACAGGUUGCAUAGUAUUUACAAA, the “pre-steady-state target cleavage rate” value under setting [1] worked out at 0.183 ± 0.026.

Consider AGGACCUACAGCAACCAUAGUAUUUAGUUA, for which, under setting [1], the “pre-steady-state target cleavage rate” value was 0.426 ± 0.039.

Consider UCGACCUACUCGUUGCAUAGUAUUUACAAA, for which the “pre-steady-state target cleavage rate” value under setting [1] turned out to be 0.165 ± 0.025. With AGGACCUACAGCAUGCAUAGUAUUUAGUUA, the “pre-steady-state target cleavage rate” value was determined as 1.33 ± 0.06 under setting [1] and 0.073 ± 0.015 under setting [2]. For AGGACCUACACCUUGCAUAGUAUUUAGUAA, in that order: 0.838 ± 0.068 and 0.0538 ± 0.0089. As for UCCUGGAUGUGCUUGCAUGGUAUUUAGUUA, the “pre-steady-state target cleavage rate” value was determined as 0.209 ± 0.02 under setting [1] and 0.0348 ± 0.0072 under setting [2]. Turning to UAGACCUACAGCUUGCAUAGUAUUUAGUUA, the “pre-steady-state target cleavage rate” value runs as follows: under setting [1], 1.31 ± 0.043; under setting [2], 0.0672 ± 0.011. For AGGACCUACAGCUUGCGUAGUAUUUAGUUA, in that order: 1.24 ± 0.077 and 0.075 ± 0.013. For the sequence UGGGCCUACAGCUUGCAUAGUAUUUAGUUA, the “pre-steady-state target cleavage rate” value under setting [1] was 1.39 ± 0.08 and the “pre-steady-state target cleavage rate” value under setting [2] amounted to 0.0716 ± 0.013. For UCGACGUACAGCUUGCAUUGUAUUUAGUUA, in that order: 0.883 ± 0.027 and 0.0351 ± 0.0076. As to UCCUGGAACAGCUUGCAUAGUAUCUUAGUUA, the “pre-steady-state target cleavage rate” value is, setting by setting: under setting [1], 0.777 ± 0.046; under setting [2], 0.0258 ± 0.0072. For AGGACCUACAGCUUGCAUAGUAAAAAGUUA, the “pre-steady-state target cleavage rate” value came to 0.489 ± 0.058 under setting [1] and 0.00574 ± 0.0034 under setting [2]. For UCGACCAACAGCUUGCAUAGUAAUUAGUUA, in that order: 0.972 ± 0.041 and 0.0305 ± 0.0074. Consider UCCUGGAUGUGCUUGCAUAGUAUAAAGUAA, for which the “pre-steady-state target cleavage rate” value under setting [1] is 0.00523 ± 0.0043. In the case of AGGACCCUACAGCUUGCAUAGUAUUUAGUUA, the “pre-steady-state target cleavage rate” value runs as follows: under setting [1], 1.24 ± 0.083; under setting [2], 0.0716 ± 0.012. Consider UCGACCUACAGCUUGCAUAUUAUUUAGUUA, for which the “pre-steady-state target cleavage rate” value runs as follows: under setting [1], 1.5 ± 0.072; under setting [2], 0.0515 ± 0.013. Consider UCCACCUACGGCUUGCAUAGUAUUUAGUUA, for which the “pre-steady-state target cleavage rate” value was found to be 0.921 ± 0.074 under setting [1] and 0.0494 ± 0.01 under setting [2]. Take UGGACCUACUGCUUGCAUAGUAAUUAGUUA: the “pre-steady-state target cleavage rate” value under setting [1] was found to be 0.866 ± 0.04 and the “pre-steady-state target cleavage rate” value under setting [2] was 0.033 ± 0.0084. In the case of AGCACCUACAGCUUGCAUAGUAUUUACUUA, the “pre-steady-state target cleavage rate” value under setting [1] came to 1.4 ± 0.24. UCCACCUUCAGGUUGCAUAGUAUUUAGUUA: the “pre-steady-state target cleavage rate” value came out at 0.817 ± 0.1 under setting [1] and 0.0279 ± 0.0047 under setting [2]. For UGCACCUACAGCUUGCUUAGUAUUUAGUUA, in that order: 1.25 ± 0.092 and 0.031 ± 0.0064. Take UCGACGAUCAGCUUGCAUAGUAUUUAGUUA: the “pre-steady-state target cleavage rate” value under setting [1] turned out to be 1.6 ± 0.047 and the “pre-steady-state target cleavage rate” value under setting [2] came out at 0.0826 ± 0.017. In the case of UCCUGGAUCAGCUUGCAUAGUAUUUAGUA, the “pre-steady-state target cleavage rate” value runs as follows: under setting [1], 0.838 ± 0.043; under setting [2], 0.0119 ± 0.0038. On to UGGACCUACAGCUUGCAUACAAUUUAGUAA, for which the “pre-steady-state target cleavage rate” value under setting [1] was determined as 0.00447 ± 0.0027.

As for UCCUGGUACAGCAUGCAUAGUAUUUAGUAA, the “pre-steady-state target cleavage rate” value under setting [1] is 0.377 ± 0.04 and the “pre-steady-state target cleavage rate” value under setting [2] was determined as 0.00875 ± 0.0024. In the same order, the values of UCCUACUACAGCUUGCAUAGUAUUUAGUUA are 0.886 ± 0.036 and 0.057 ± 0.0085. Regarding UCCUGGAACAGCUUGCAAAGUAAUUAGUUA, the “pre-steady-state target cleavage rate” value under setting [1] amounted to 0.545 ± 0.038 and the “pre-steady-state target cleavage rate” value under setting [2] came to 0.0139 ± 0.0055. In the same order, the values of UCCACCUACACCUUGCAUAGUAUUUACAAA are 0.309 ± 0.053 and 0.00355 ± 0.0022. In the same order, the values of UGGUACCUACAGCUUGCAUAGUAUUUAGUUA are 0.945 ± 0.17 and 0.117 ± 0.034. For UCGACCUACGCUUGCAUAGUAUUUAGUUA, the “pre-steady-state target cleavage rate” value amounted to 1.45 ± 0.052 under setting [1] and 0.0463 ± 0.0093 under setting [2]. As to UCCUGGAUGUGCUAGCAUAGAAUUUAGUUA, under setting [1], the “pre-steady-state target cleavage rate” value was found to be 0.00695 ± 0.0028. Take UCCUGGAUCAGCUUUGCAUAGUAUUUAGUUA: the “pre-steady-state target cleavage rate” value by setting is: under setting [1], 1.05 ± 0.053; under setting [2], 0.0153 ± 0.004.

As for AGGACCUCAGCUUGCAUAGUAUUUAGUUA, the “pre-steady-state target cleavage rate” value under setting [1] worked out at 1.34 ± 0.077 and the “pre-steady-state target cleavage rate” value under setting [2] came out at 0.0984 ± 0.019. In the case of UCCUGGAACAGCUUGCAUAAGUAUUUAGUUA, the “pre-steady-state target cleavage rate” value under setting [1] was determined as 0.00489 ± 0.0033. With UCGGCCUACAGCUUGCAUAGUAUUUAGUUA, the “pre-steady-state target cleavage rate” value runs as follows: under setting [1], 1.21 ± 0.05; under setting [2], 0.0767 ± 0.015. Consider UGGCACCUACAGCUUGCAUAGUAUUUAGUUA, for which the “pre-steady-state target cleavage rate” value under setting [1] worked out at 2.2 ± 0.89. With UGGACCUACAGCUUGACAUAGUAUUUAGUUA, the “pre-steady-state target cleavage rate” value by setting is: under setting [1], 0.986 ± 0.1; under setting [2], 0.00706 ± 0.0031.

In the case of UCCUGGAACAGCUUGCUUUGUAUUUAGUUA, the “pre-steady-state target cleavage rate” value under setting [1] turned out to be 0.0971 ± 0.011 and the “pre-steady-state target cleavage rate” value under setting [2] was 0.00848 ± 0.0027.

In the case of UCCUGGUACUCGUUGCAUAGUAUUUAGUAA, under setting [1], the “pre-steady-state target cleavage rate” value is 0.0165 ± 0.0088. Take UGGACCUAUAGCUUGCAUAGUAUUUAGUUA: the “pre-steady-state target cleavage rate” value turned out to be 1.23 ± 0.054 under setting [1] and 0.0564 ± 0.011 under setting [2]. In the same order, the values of UGGUCCUACAGCUUGCUUAGUAUUUAGUUA are 1.21 ± 0.035 and 0.0478 ± 0.0087. For the sequence UCGACCUUCAGCUUCCAUAGUAUUUAGUUA, the “pre-steady-state target cleavage rate” value under setting [1] came out at 0.0473 ± 0.011 and the “pre-steady-state target cleavage rate” value under setting [2] is 0.00293 ± 0.0014. For AGGACCUACAGCUCGCAUAGUAUUUAGUUA, in that order: 1.35 ± 0.068 and 0.0694 ± 0.013. UCGACCUACAGCUUGCAAAGUAUAUAGUUA: the “pre-steady-state target cleavage rate” value reads like this: under setting [1], 0.855 ± 0.055; under setting [2], 0.0157 ± 0.0033.

Turning to UCCUGGUACACCUUGCAUAGUAUAUAGUUA, the “pre-steady-state target cleavage rate” value reads like this: under setting [1], 0.555 ± 0.09; under setting [2], 0.00685 ± 0.0027. For UCCUGGAUGUGCAUUGCAUAGUAUUUAGUUA, in that order: 0.223 ± 0.023 and 0.0111 ± 0.0032. Turning to UCGACCUACAGCAUGCUUAGUAUUUAGUUA, the “pre-steady-state target cleavage rate” value is 0.915 ± 0.057 under setting [1] and 0.0113 ± 0.0023 under setting [2]. As for UGGUCGUACAGCUUGCAUAGUAUUUAGUUA, the “pre-steady-state target cleavage rate” value by setting is: under setting [1], 1.33 ± 0.056; under setting [2], 0.073 ± 0.0095. For UCCUGGAACAGCUUGCAUAGUUUUUUGUUA, in that order: 0.197 ± 0.025 and 0.0238 ± 0.0057.

In the case of UGGACCAACAGCUUGCAUACUAUUUAGUUA, the “pre-steady-state target cleavage rate” value under setting [1] was 0.419 ± 0.017 and the “pre-steady-state target cleavage rate” value under setting [2] turned out to be 0.0377 ± 0.0075. For UGGACCAACAGCUUCCAUAGUAUUUAGUUA, in that order: 0.0364 ± 0.0068 and 0.00383 ± 0.0016.

For UCGACCUACAGCUUGCAUAGUUAUUACAAA, the “pre-steady-state target cleavage rate” value under setting [1] came out at 0.115 ± 0.035.

Consider UCCUCCUACAGCUUCGAUAGUAUUUAGUAA, for which the “pre-steady-state target cleavage rate” value under setting [1] amounted to 0.263 ± 0.031. As to AGGACCUACAGCUUGGAUAGUAUUUAGAUA, the “pre-steady-state target cleavage rate” value under setting [1] came to 0.527 ± 0.057 and the “pre-steady-state target cleavage rate” value under setting [2] amounted to 0.0218 ± 0.0053.

With AGGACCAACAGCUUGCAUAGUAUUUAGUUA, the “pre-steady-state target cleavage rate” value under setting [1] came to 1.4 ± 0.05 and the “pre-steady-state target cleavage rate” value under setting [2] was determined as 0.122 ± 0.021.

Regarding UCGACCAACAGCUUGCAUAGUAUUUAGAUA, the “pre-steady-state target cleavage rate” value runs as follows: under setting [1], 0.54 ± 0.029; under setting [2], 0.0297 ± 0.0066. For AGGACCAACAGCUUGGAUAGUAUUUAGUUA, in that order: 1.41 ± 0.059 and 0.0681 ± 0.01. For the sequence UCCUGGAUGUCCUUGCAUACUAUUUAGUUA, the “pre-steady-state target cleavage rate” value under setting [1] was determined as 0.0164 ± 0.0047 and the “pre-steady-state target cleavage rate” value under setting [2] came out at 0.00616 ± 0.0016.

With UGGACCUACACCUUGCAUAGUAUUUAGUUA, the “pre-steady-state target cleavage rate” value came to 1.23 ± 0.045 under setting [1] and 0.0585 ± 0.0088 under setting [2]. For the sequence UCCACCUACAGCUUGCUUAGAAUUUAGUUA, the “pre-steady-state target cleavage rate” value runs as follows: under setting [1], 0.2 ± 0.025; under setting [2], 0.00583 ± 0.0018. With ACGACCAACAGCUUGCAUAGUAUUUAGUUA, the “pre-steady-state target cleavage rate” value under setting [1] is 1.64 ± 0.055 and the “pre-steady-state target cleavage rate” value under setting [2] worked out at 0.0972 ± 0.018. For AGGACCUACAGCUUGCAUACUUUUUAGUUA, in that order: 0.0575 ± 0.011 and 0.00783 ± 0.0023.
